TrxR1 substrate = qHTS Assay for Substrates of Mammalian Selenoprotein Thioredoxin Reductase 1 (TrxR1): qHTS. Thioredoxin reductase 1, cytoplasmic (Rattus norvegicus), O89049. purified TrxR1 substrate turnover, NADPH consumption readout. Potency, µM (doses to about 114 µM), inactives show top-dose activity change, negative = substrate turnover. 0.01% of 390,000 active. AID 588456, 2011; also: potency is read from the fitted curve at half-maximal effect; nearly all actives have a fitted effect of over 50% in size
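Rat TrxR1, dispensed at 90 nM, was prereduced with 400 uM NADPH (final) for 5 min at ~22 deg C, then incubated with compound 15 min before 400 uM selenite. A first-read NADPH fluorescence drop versus no-compound background flagged substrates.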
RORg inh = qHTS for inhibitors of ROR gamma transcriptional activity; Nuclear receptor ROR-gamma (Mus musculus), P51450; Drosophila S2 Gal4-RORgamma UAS-luciferase reporter, 20 h; Potency, µM (doses to about 53.6 µM), inactives show top-dose activity change, negative = inhibition, hits mostly inhibitors; 5.4% of 310,000 active; AID 2551, 2010; also: potency is read from the fitted curve at half-maximal effect; nearly all actives have a fitted effect of over 60% in size
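Luminescence from a UAS-regulated Photinus luciferase reporter in stably transfected Drosophila Schneider cells is measured; decreased signal marks ROR gamma inhibition. Fusion expression is induced by 700 uM copper sulfate for 20 hr.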
GALK inhibitor = qHTS Assay for Inhibitors of Human Galactokinase (GALK). P51570. Purified GALK, Kinase-Glo residual ATP luminescence. Potency, µM (top dose mostly 57.5 µM), inactives show at the highest dose activity change, negative = inhibition, usual class: inhibitors. 0.007% of 270,000 active. AID 1868, 2009; also: potency is read from the fitted curve at half-maximal effect
Target sequence (P51570 whole entry, looked up): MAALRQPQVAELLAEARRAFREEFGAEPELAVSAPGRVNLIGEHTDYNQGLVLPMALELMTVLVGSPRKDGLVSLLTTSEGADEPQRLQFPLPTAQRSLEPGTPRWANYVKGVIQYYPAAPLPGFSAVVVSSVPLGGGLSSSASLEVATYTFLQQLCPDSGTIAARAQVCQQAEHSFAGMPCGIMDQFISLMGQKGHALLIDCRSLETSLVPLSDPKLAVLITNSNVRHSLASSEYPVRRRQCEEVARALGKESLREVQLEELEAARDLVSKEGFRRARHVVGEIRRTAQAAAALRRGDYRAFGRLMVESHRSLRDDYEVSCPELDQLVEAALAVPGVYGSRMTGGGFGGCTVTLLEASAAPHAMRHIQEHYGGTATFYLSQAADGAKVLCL
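Human GALK (5 nM) with 35 uM ATP and 100 uM galactose in 20 mM HEPES pH 8.0, 5 mM MgCl2, 60 mM NaCl, 1 mM DTT, 0.01% BSA. After 1 h at room temperature, leftover ATP was read by Kinase-Glo Plus luminescence.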
VP16 counter = VP16 counterscreen qHTS for inhibitors of ROR gamma transcriptional activity. 3.5% of 310,000 active. Potency, µM (doses to about 53.6 µM), for the others: at the highest dose activity, negative = inhibition, actives largely listed as inhibitors. Drosophila S2 Gal4-VP16 UAS-luciferase, luminescence, 20 h;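 also: Gal4-VP16 expression switched on by copper sulfate through the metallothionein promoter; potency is read from the fitted curve at half-maximal effect; nearly all actives have a fitted effect of over 50% in size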
TrxR1 inh = qHTS Assay for Inhibitors of Mammalian Selenoprotein Thioredoxin Reductase 1 (TrxR1): qHTS | 1% of 390,000 active | Potency, µM (doses to about 114 µM), for the others: top-dose activity change, negative = inhibition, hits mostly inhibitors | recombinant rTrxR1, NADPH fluorescence consumption, selenite substrate; also: potency is read from the fitted curve at half-maximal effect; nearly all actives have a fitted effect of over 65% in size
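Rat TrxR1 (90 nM in the dispensed reagent) was pre-reduced with 400 uM NADPH for 5 min at room temperature, then incubated with compound for 15 min. After 400 uM selenite was added, NADPH fluorescence (Ex 340/Em 450 nm) was followed for 8 min.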
Coupling enz = qHTS Assay for Inhibitors of Fructose-1,6-bisphosphate Aldolase from Giardia Lamblia: Coupling assay counterscreen; coupling enzyme system counterscreen, AmpLite Red fluorescence; activity change, negative = inhibition, % at 58.2 µM, hits read low; 0.67% of 290,000 active; AID 2472, 2010; in the data active = activity change below about -30%
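Compounds tested against the coupling enzymes alone at 57.5 uM final; readout was AmpLite Red fluorescence (525/598 nm) after 20 min at RT.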
Numbers without * were called inactive; ? = inconclusive; . = no result shown; ! = repeats disagree; [ ] = dose if it differs, or a comment. Shown are actives, neighbours in structure and some others; about 5.9% of the full set was active somewhere. Unless noted, calls follow the shape of the dose curve; as a rule, active = well fitted curve in the direction sought with a large enough effect; inconclusive = small, poorly fitted or top-dose-only effect, or another doubt; inactive = no such curve, though single readings can be large; an effect the other way counts as inactive or inconclusive. % is scaled to controls: 0 for no effect and ±100 for the full control effect.

SMILES | TrxR1 substrate | RORg inh | GALK inhibitor | VP16 counter | TrxR1 inh | Coupling enz
O=C(CCCOc1ccc(Cl)cc1Cl)NCC1CCCO1 (stereo unspecified) | 3% | 37% | -2% | 24% | -3% | -2
Cc1cc(=O)oc2cc(OCC(=O)c3ccccc3)ccc12 | 10%[57.1 µM] | 2% | 2% | -16% | 6%[57.1 µM] | -1
O=C(N/N=C\c1cc(Br)cs1)C1COc2ccccc2O1 (stereo unspecified) | 6% | 10µM* | 1% | ? | 12% | 1
CCCNC(=O)c1ccc(N(Cc2ccccc2)S(C)(=O)=O)cc1 | -1% | 8% | 0% | 6% | 12% | 11
CCOc1ccc(CCNC(=O)CN2C(=O)NC3(CCCc4ccccc43)C2=O)cc1OCC (stereo unspecified) | 2% | . | . | . | 14% | .
Cc1ccc(C(NC(=O)N2CCCCC2)=C(Cl)Cl)cc1F | 9% | 11µM* | 0% | 7.1µM* | 25% | 0
COc1ccc(OC)c(/C=N/NC(=O)CC(=O)NCc2ccccc2)c1 | 84% | 12% | -5% | -6% | 5% | -33*
CCOc1ccc(CC(=O)NNC(=S)Nc2ccccc2)cc1Br | 4%[57.1 µM] | -22% | -2% | -18% | ? | 4
CCCCN1CNC(=S)N(c2cc(C)ccc2C)C1 | 9%[57.1 µM] | 14µM* | 5% | 10µM* | 4%[57.1 µM] | 3
Cc1ccc(-c2nc(S(=O)(=O)c3ccc(C)cc3)c(N3CCN(c4ccccc4)CC3)o2)cc1 | 9% | . | . | . | 29% | .
COCCNC(=S)N/N=C1\CC(C)CC(C)(C)C1 (stereo unspecified) | 4%[57.1 µM] | 1µM* | 11% | 3.5µM* | 12%[57.1 µM] | 0
Cn1c(-c2ccc3c(c2)OCO3)cnc1NC(=O)CCC(=O)NCCc1ccccc1 | 12% | 3.2µM* | 4% | 5.6µM* | 20% | 3
CNC(=S)Nc1cc2oc3ccccc3c2cc1OC | 2% | 7.9µM* | 2% | 13µM* | -12% | 0
O=C(Nc1nc2c(s1)CCCC2)c1cccc(S(=O)(=O)N2CCCc3ccccc32)c1 | 2% | 3.2µM* | 0% | 13µM* | 8% | -2
COCCNC(=S)NN=C1CCCCCC1 | -5% | 2µM* | -2% | 6.3µM* | 0% | -3
O=C(CN1C(=O)NC2(CCCC2)C1=O)N1CCN(S(=O)(=O)c2cccc(C(F)(F)F)c2)CC1 | -11% | . | . | . | -10% | .
COc1ccc(NC(=O)CN(c2ccc(C)cc2)S(=O)(=O)c2c(C)nn(C)c2C)cc1OC | 3% | 16µM* | 0% | ? | 25% | 1
COc1ccccc1N1C(C)=CC(=C(C#N)c2nc3ccccc3s2)C=C1C | -11% | 7.1µM* | 0% | ? | 2% | -2
Cc1noc2ncnc(Sc3ccc(Br)cc3)c12 | 17%[57.1 µM] | 4µM* | -1% | 11µM* | ? | 0
Cc1cc(NC(=O)CSc2ncnc3ccccc23)no1 | -5% | 7.9µM* | 2% | -7% | 9% | 0
C[C@H](CO)N1C[C@H](C)[C@@H](CN(C)C(=O)NC2CCCCC2)Oc2ccc(NC(=O)C3CCCCC3)cc2C1=O | 3% | . | . | . | 5% | .
O=C(CN1CCN(Cc2ccccc2)CC1)NCc1ccc(Cl)cc1 | 7%[57.1 µM] | -5% | -3% | -4% | 12%[57.1 µM] | 1
COc1ccccc1-c1nc(-c2ccccn2)no1 | 5% | 2.5µM* | 5% | 7.1µM* | -6% | 1
CC(=O)c1cccc(NC(=O)Cn2c(=O)c(CNc3ccc(C)cc3)cc3cc4c(cc32)OCCO4)c1 | -3% | . | . | . | -7% | .
COc1ccc(-n2c(=O)c3c4c(sc3n3c(=S)[nH]nc23)CCCC4)cc1 | 5%[57.1 µM] | 7.9µM* | 1% | 13µM* | 2%[57.1 µM] | -1
SMILES | TrxR1 substrate | RORg inh | GALK inhibitor | VP16 counter | TrxR1 inh | Coupling enz
COCC(=O)N1CCC(Oc2ccc(C(=O)NCCc3ncccc3C)cc2)CC1 | 3% | 0% | 2% | -15% | 13% | -4
CCN1C(=O)/C(=C\N(C(C)=O)c2ccccc2)OC1=S | 2% | 7.9µM* | -2% | 10µM* | -2% | 4
COc1ccc(O)c(C(=O)CC(=O)c2ccc(F)cc2)c1 | 3% | ? | 4% | ? | ? | -7
Cc1cccc(-c2cc(=O)c3cc(Br)ccc3o2)c1 | . | 0% | . | 10% | . | 1
CCN(Cc1ccccc1)C(=O)CS(=O)(=O)c1ccccc1 | 4% | 35% | 9% | 2% | 11% | 3
O=C(NCc1ccc2c(c1)CCN2C(=O)c1ccc(F)cc1)c1ccc(Br)o1 | -3%[57.1 µM] | . | . | . | -1%[57.1 µM] | .
Fc1ccc(NC(=S)N2CCc3ccccc32)cc1 | 7% | 11µM* | 0% | ? | 11% | -1
CCNC(=O)C(=O)N/N=C/c1cc([N+](=O)[O-])ccc1O | 5%[57.1 µM] | 11µM* | 0% | ? | 5%[57.1 µM] | 1
N#CCCN1CCN(Cc2cc(-c3ccccc3)ccc2O)CC1 | 12% | 16% | 2% | 4% | 30% | 0
O=C(CSc1nc2ccccc2s1)NCc1cc([N+](=O)[O-])ccc1O | 10%[57.1 µM] | . | . | . | 25%[57.1 µM] | .
CN1C(=O)/C(=C/c2cc(C(C)(C)C)c(O)c(C(C)(C)C)c2)NC1=S | 0% | 7.1µM* | -1% | ? | ? | -1
COc1cccc(C(=O)NC(=O)Nc2cc(C)[nH]n2)c1 | 8% | -30% | 7% | -23% | 24% | 0
COCCN(C(=S)Nc1ccc(C(C)C)cc1)C(C)c1cccs1 (stereo unspecified) | 0% | 3.5µM* | 0% | ? | 1% | -3
CCOc1ccccc1N1CC(C(=O)N(Cc2nnc(-c3ccccc3Cl)o2)C2CC2)CC1=O (stereo unspecified) | 0% | . | . | . | 7% | .
COc1ccccc1Nc1nc(N)nc(CN2CCOCC2)n1 | 9% | -15% | -1% | -3% | 13% | 1
COc1ccccc1CNC(=O)c1ccoc1C | -2% | 2% | 3% | 4% | ? | -4
CCc1nnc(NC(=O)c2ccc(S(=O)(=O)N(C)Cc3ccccc3)cc2)o1 | -4% | 0.13µM* | -3% | ? | 19% | -2
Cc1nc2ccccn2c1P(=Nc1ccccc1)(N(C)C)N(C)C | 17% | 17% | 6% | 22% | 29% | 0
CCOC(=O)c1c(NC(=O)C2=C(C)NC(=S)NC2c2ccc(F)cc2F)sc(C)c1C (stereo unspecified) | 12%[57.1 µM] | 2.8µM* | 0% | 6.3µM* | -14% | 1
CSCCC(NS(=O)(=O)c1ccccc1F)C(=O)NCC(c1ccco1)N(C)C (stereo unspecified) | -4%[2.29 µM] | . | . | . | 4%[57.1 µM] | .

Compound activity as filed in PubChem BioAssay.
